One assay has as its system PC49. The experiment in a line: qHTS profiling for inhibitors of Plasmodium falciparum proliferation (AID 504749).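 Further: 0% = DMSO vehicle and full inhibition = artemisinin control.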 The note with it: P. falciparum in erythrocytes, SYBR Green DNA, 72 h; series mostly up to 28.7 µM. Put shortly: (§1)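 Each compound contacts P. falciparum-infected red blood cells for 72 h at 37 C; lysis buffer (Tris, EDTA, saponin, Triton X, SYBR Green I) is added and fluorescence measured next morning; values normalized to controls.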

A further assay deals with SC27B. The assay is described as above. The following applies: P. falciparum in erythrocytes, SYBR Green DNA, 72 h; series mostly up to 28.7 µM. Put shortly: as §1
A further assay relates to TAB109. The description is as above. The following applies: P. falciparum in erythrocytes, SYBR Green DNA, 72 h; series mostly up to 28.7 µM. Put shortly: as §1
The subject of the next assay is TAB113. Described as above. The following applies: P. falciparum in erythrocytes, SYBR Green DNA, 72 h; series mostly up to 28.7 µM. The procedure, abridged:
as §1

Another assay concerns TAB165. The description is as above. The note with it: P. falciparum in erythrocytes, SYBR Green DNA, 72 h; series mostly up to 28.7 µM. Put shortly:
as §1

For a further assay, the system named is W2. The description is as above. The note with it: P. falciparum in erythrocytes, SYBR Green DNA, 72 h; series mostly up to 28.7 µM. Put shortly: as §1
The subject of a further assay is CRL-7250. Kind of assay: Cytotoxic Profiling of Annotated Libraries Using Quantitative High-Throughput Screening (AID 1296008). Further: potency means the concentration at half of the fitted maximal effect. On max response: on the % scale 0 is the no-effect control and ±100 the full control effect. The note with it: Five cell lines viability, CellTiter-Glo ATP luminescence, 48-72 h; max response: active compounds read low. The procedure, abridged: (§2)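 Cells exposed to compounds for 48 or 72 hr at 37 degrees Celsius. Viability read as ATP-coupled luminescence with CellTiter-Glo after 10 min at room temperature.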
For orientation: In ATP-based viability assays light output follows the ATP content of the culture.

The next assay deals with HEK293. The assay is described as above. The following applies: Five cell lines viability, CellTiter-Glo ATP luminescence, 48-72 h; max response: active compounds read low. Put shortly: as §2
The test system of another assay is HaCat. Described as above. The note with it: Five cell lines viability, CellTiter-Glo ATP luminescence, 48-72 h; max response: active compounds read low. The procedure, abridged: as §2
In the next assay the test system is KB-3-1. The description is as above. The note with it: Five cell lines viability, CellTiter-Glo ATP luminescence, 48-72 h; max response: active compounds read low. The procedure, abridged:
as §2

Several values for one entry are separate records, joined by “and”; a condition that tells them apart may be missing. Equal entries are not always repeated. Results filed as inconclusive are left out. Values without a mark were called inactive. Activity calls are given as the source filed them. The call rests on the fitted dose curve; in most records, active means well fitted inhibition curve with a large enough effect; inconclusive means small, poorly fitted or top-dose-only effect; inactive means flat fitted curve, though single readings scatter.
Further: nearly all actives have a fitted effect of over 60% in size.

For `O=C(O)[C@H](CC(=O)N1C[C@H]2CCCC[C@H]2C1)Cc1ccccc1`, the Potency result in the assay on PC49, with SC27B, in the assay on TAB109, in the assay with TAB113, in the assay on TAB165 and in the assay on W2 was “inactive” in each case. For the same compound, the max response was -6.27% in the assay with CRL-7250; -22.3% in the assay on HEK293; -9.54% with HaCat; -7.55% and -0.116% in the assay on KB-3-1.
With `CCCSc1ccc2nc(NC(=O)OC)[nH]c2c1`, the Potency result with PC49, in the assay with SC27B, with TAB109, in the assay on TAB113 and in the assay on TAB165 was “inactive” in each case. Besides, the Potency was 5.96 µM (active) with CRL-7250 and 0.75 µM (active) in the assay on HEK293. The max response with HaCat was -6.26%.
Turning to `CN1CCN(c2cc3c(nn2)Oc2ccccc2N3C)CC1`, the Potency result in the assay with PC49, in the assay with SC27B, with TAB109, in the assay on TAB113, in the assay with TAB165 and in the assay with W2 was “inactive” in each case. Further, the max response in the assay with CRL-7250 is -2.91%. The compound was classed as inactive with HEK293 and with HaCat.
`Nc1ccc(C(=O)O)c(O)c1`: the Potency entry with PC49, with SC27B, with TAB109, in the assay on TAB113, in the assay with TAB165 and in the assay on W2 was “inactive” throughout. The max response in the assay on CRL-7250 is -0.825%; in the assay on HEK293 it was 3.06%. Also, the compound was classed as inactive in the assay on HaCat.
With `Nc1ccc(O)c(C(=O)O)c1`, the Potency entry in the assay on PC49, with SC27B, with TAB109, with TAB113, in the assay with TAB165 and with W2 was “inactive” in each case. For the same compound, the call in the assay with CRL-7250 and with HaCat was inactive. In addition, the max response was -8.37% with HEK293 and 2.58% in the assay with KB-3-1.
As to `NCCO`, the max response with CRL-7250 was -2.34%; with HEK293 it was 4.02%; in the assay on KB-3-1, -25.6%. Besides, the outcome with HaCat was inactive.
As for `C=CCCCCCCCCC(=O)O`, the Potency entry in the assay on PC49, in the assay on SC27B, in the assay on TAB109, with TAB113, with TAB165 and in the assay on W2 was “inactive” in each case. The max response with CRL-7250 is 3.74%; in the assay on HaCat it was 0.628%; with KB-3-1, 1.18%. Moreover, the call in the assay on HEK293 was inactive.
Take `c1ccc2sc(SN3CCOCC3)nc2c1`: the Potency entry with PC49, with SC27B and in the assay with TAB113 was “inactive” throughout. Also, the result with CRL-7250, with HEK293 and in the assay with HaCat was inactive. The max response in the assay with KB-3-1 is 0.575%.
In the case of `Cc1ccc(O)c(-n2nc3ccccc3n2)c1`, the Potency entry in the assay on PC49, in the assay with SC27B, in the assay on TAB109, with TAB113, in the assay on TAB165 and in the assay with W2 was “inactive” in each case. The max response in the assay on CRL-7250 was -18.8%; in the assay on HEK293, -9.47%; in the assay on HaCat, -23.9%; in the assay with KB-3-1, -10.3%.
`COC(=O)[C@H]1[C@H]2C[C@@H]3c4[nH]c5cc(OC)ccc5c4CCN3C[C@H]2C[C@@H](OC(=O)/C=C/c2cc(OC)c(OC)c(OC)c2)[C@@H]1OC`: the figures for the max response in the assay with CRL-7250, with HEK293 and in the assay on KB-3-1 were -14.2%, -6.09% and -8.17%, respectively. The compound was called inactive with HaCat and in the assay with KB-3-1.
With `CCNC(=O)[C@H]1O[C@@H](n2cnc3c(N)nc(NCCc4ccc(CCC(=O)O)cc4)nc32)[C@H](O)[C@@H]1O`, the max response was 3.23% in the assay on CRL-7250, 2.46% in the assay on HaCat and 2.49% with KB-3-1. Further, in the assay on HEK293, the call was inactive.
For `CC1(C)[C@@H](O)CC[C@]2(C)[C@H]3C(=O)C=C4[C@@H]5C[C@@](C)(C(=O)O)CC[C@]5(C)CC[C@@]4(C)[C@]3(C)CC[C@@H]12`, the Potency result in the assay with PC49, in the assay on SC27B, in the assay on TAB109, with TAB113, with TAB165 and in the assay on W2 was “inactive” throughout. The max response is 1.85% in the assay with CRL-7250; -15.3% in the assay with HaCat; 9.23% and -7.89% in the assay with KB-3-1. Also, the outcome in the assay on HEK293 and in the assay with KB-3-1 was inactive.
Take `CC(C)OC(=O)c1cc(C(=O)OC(C)C)cc([N+](=O)[O-])c1`: the compound was called inactive in the assay with CRL-7250 and with HaCat. Further, the results for the max response with HEK293 and in the assay with KB-3-1 were 4.1% and 2.68%, respectively.
As to `CCOc1ccc2nc(S(N)(=O)=O)sc2c1`, the Potency result in the assay with PC49, in the assay on SC27B, with TAB109, in the assay on TAB113, in the assay on TAB165 and in the assay on W2 was “inactive” throughout. Further, the max response was -14% in the assay on CRL-7250, -2.22% in the assay on HEK293 and -4.97% in the assay on HaCat.
As to `O=[N+]([O-])c1ccc(CNc2nc(NCc3cccc(C(F)(F)F)c3)nc3nc[nH]c23)cc1`, the max response was -5.54% in the assay with CRL-7250, -22% in the assay on HEK293 and 0.807% with HaCat. The compound was classed as inactive in the assay on KB-3-1.
On to `CCC1C(=O)OCC1Cc1cncn1C` (centres undefined), for which the Potency result with PC49, in the assay on SC27B, in the assay with TAB109, with TAB113, with TAB165 and in the assay with W2 was “inactive” in each case. For the same compound, in the assay with CRL-7250, the compound was called inactive. Besides, the max response is 0.743% with HEK293, 0.604% in the assay on HaCat and -11.4% in the assay with KB-3-1.
On to `Nc1c(CC(=O)O)cccc1C(=O)c1ccc(Br)cc1`, for which the Potency result in the assay with PC49, in the assay on SC27B, in the assay on TAB109, in the assay with TAB113, with TAB165 and in the assay on W2 was “inactive” in each case. Further, the max response in the assay with CRL-7250 is 4.53%; with HEK293, 2.21%; with KB-3-1, 0.539%. In addition, the result in the assay on HaCat was inactive.
Turning to `Nc1cc(-c2ccncc2)c[nH]c1=O`, the Potency entry with PC49, in the assay with SC27B, in the assay on TAB109, in the assay on TAB113, in the assay with TAB165 and in the assay with W2 was “inactive” each time. Also, the compound was classed as inactive in the assay on CRL-7250. Moreover, the max response in the assay with HEK293 is 1.99%; in the assay on HaCat it was 3.01%; in the assay on KB-3-1 it was 4.08%.

Source of the values: PubChem BioAssay (NCATS).
